Where “and” joins values, the source holds several entries; their conditions need not be identical. Equal entries are not always repeated. Out of some 320,000 compounds screened, about 3,300 (1%) were called active. Many of the other results were omitted from the sample, so actives are more common in it than they were. Unmarked numbers belong to inactive results.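 Rule for the calls: active = every valid replicate shows activation above 250% relative to neutral control wells; inactive = the rest, any valid replicate at or below 250%.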
Assay: yeast Mot1-301 growth rescue at high temperature, primary screen, SUMOylation pathway inhibitor project, S. cerevisiae, ATP luminescence, 38.5C (AID 2716);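 note: OY570 slx delta 5 strain wells were the positive control but not used for scaling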
Details: S. cerevisiae Mot1-301 growth rescue, at 18.8 µM, hits give high values, percent above DMSO median, 100 means doubled

SMILES | growth rescue
CCCCc1c(O)nc2n(c1=O)CCS2 | -12.2%
CN(C)Cc1c(C#N)c2ccccc2n1C | 63.2%
Nc1nc(COC(=O)CCC(=O)c2ccc(Cl)cc2)nc(Nc2ccccc2)n1 | 18.5%
COCCNC(=O)C(c1ccc(C)cc1)N(C(=O)CCC(=O)Nc1ccccn1)c1cccc(C)c1 (centres undefined) | 451% (active)
Cc1ccccc1NC(=O)C(C)OC(=O)CCC(=O)N(CC(C)C)c1c(N)n(CC(C)C)c(=O)[nH]c1=O (centres undefined) | -16.2%
COc1cccc(OC)c1C(=O)Nc1ccc(Cc2ccncc2)cc1 | 12.2%
NC(=O)C1CCN(C(=O)COc2ccc3c4c(c(=O)oc3c2)CCC4)CC1 | 296% (active)
O=S(=O)(c1ccc(SCc2ccc(Br)cc2)nc1)N1CCOCC1 | 0.526%
Cc1cc(NC(=O)CSc2ncc(C(F)(F)F)cc2Cl)no1 | 6.57%
N#CC1=C(N)Oc2n[nH]c(CSc3ccccc3)c2C12C(=O)Nc1ccccc12 (centres undefined) | 564% (active)
COc1ccc(OCCC(=O)c2ccc(OC)cc2)cc1 | 614% (active)
CCc1ccccc1S(=O)(=O)Cc1ccc(C(=O)NCCc2ccccc2)o1 | -2.78%
C=Cn1c(C(=O)O)ccc1-c1ccc(OC)cc1 | 6.91%
CCCc1[nH]nc2c1C(C1CC=CCC1)C(C#N)=C(N)O2 (centres undefined) | 4.92%
COc1ccnc2c1c(=O)n(Cc1cccc(F)c1)c(=O)n2C | 95.4%
CN(C)/C(CN1CCCCC1)=C1\N=C(c2ccccc2)OC1=O | 1740% (active)
COC(=O)c1cc(NC(=O)CC2C(=O)NCCN2C(=O)c2ccc(F)cc2)cc(C(=O)OC)c1 (centres undefined) | 8.77%
COc1ccc(OCCCC(=O)Oc2ccc(OC)cc2)cc1 | -3.53%
COc1ccc(NC(=O)COC(=O)Cn2c(C)nc3ccccc32)cc1OC | -5.7%
COc1ccc(CNC(=O)COC(=O)c2ccc(C)c(S(=O)(=O)N3CCOCC3)c2)cc1OC | -6.82%
COc1ccc(OCC(=O)N2CCN(C(=O)COc3ccccc3)CC2)cc1 | -6.56%
CC(C)c1ccc(S(=O)(=O)NC2CCCC2)cc1 | 306%
Cc1cc(C)n2nc(SCC(=O)NC(=O)NCc3ccco3)nc2n1 | 6.86%
CCc1nc2ccccc2c(C(=O)NCc2ccc(OC)cc2)c1C | -10.8%

SMILES | growth rescue
COc1cccc(OC)c1C(=O)Nc1ccc2c(c1)n(C)c(=O)n2C | 676% (active)
Cc1cccc(C)c1NC(=O)C(Cl)C(=O)c1ccccc1 (centres undefined) | 474% (active)
C/C(CC(=O)NC(C)c1ccccc1)=N\NC(N)=S (centres undefined) | 317% (active)
Cc1cn(C2C=CC(CO)O2)c(=O)[nH]c1=O (centres undefined) | -3.98%
Cc1ccnc(N2C(=O)c3ccccc3C2Nc2ccc3c(c2)OCCO3)c1 (centres undefined) | -14%
Cc1ccc(NC(=O)CSc2nnc(CNC(=O)c3ccccc3F)o2)cc1 | 3.58%
O=C(CNS(=O)(=O)c1ccc(Br)s1)NCc1ccc2c(c1)OCO2 | 17.3%
COc1cc(/C=N/O)cc(Br)c1OCc1cccc(Cl)c1 | -7.89%
CNS(=O)(=O)c1cnccc1N1CCN(c2cccc(C)c2)CC1 | -3.12%
COc1ccccc1NC(=O)COc1ccc(C(=O)OCC(=O)N(C(C)C)C(C)C)cc1OC | 38.2%
Cc1ccc2c(c1)N(CC(=O)N1CCCC(C)C1)C(=O)CO2 (centres undefined) | 1.32%
O=C(c1ccccc1)N1CCN(C(=O)c2cc3nc(-c4ccccc4)cc(C(F)(F)F)n3n2)CC1 | -13.8%
CC(C)[C@@H]1NC(=O)c2cc([N+](=O)[O-])cc(I)c2NCCC[C@@H](C(=O)NC(CC(=O)O)C(N)=O)NC(=O)[C@H](CO)NC1=O (some centres undefined) | -3.93%
CCOC(=O)CCCCCC(=O)Nc1ccc2c(c1)CC(=O)N([C@@H](C)CO)C[C@H](C)[C@@H](CN(C)Cc1ccccc1)O2 | -3.38%
Cc1c(Cl)cccc1NC(=O)CCC(=O)N/N=C/c1ccco1 | 2.23%
CC(CCc1ccccc1)NC(=O)COC(=O)c1ccc(F)cc1 (centres undefined) | 11.7%
COc1ccc(Cl)cc1NC(=O)CNc1ccccc1F | 0.922%
N#CC1=C(N)Oc2[nH]c(=S)[nH]c(=O)c2C12C(=O)Nc1ccccc12 (centres undefined) | -12%
CC(C)c1cc(C(=O)N/N=C/c2ccoc2)c(O)c(C(C)C)c1 | 2.88%
NC(=O)C1(C(N)=O)OC1c1ccc(Cl)cc1Cl (centres undefined) | -6.75%
COc1ccc(C(=O)COC(=O)CN2C(=O)C3CC=CCC3C2=O)c(OC)c1 (centres undefined) | 9.86%
CCOc1cc2[nH]c(=S)n(Cc3ccc(C(=O)N4CCN(C)CC4)cc3)c(=O)c2cc1OCC | -1.75%
Cn1c(C(=O)NCCCN2CCN(c3cccc(Cl)c3)CC2)cc2c(=O)n(C)c3ccccc3c21 | -12.4%
Cc1cc(OC(C)C(=O)Nc2ccc(S(=O)(=O)Nc3onc(C)c3C)cc2)cc(C)c1Cl (centres undefined) | -7.5%

SMILES | growth rescue
CCc1cc(=O)oc2cc(C)cc(OCC(=O)N3CCC[C@@H]3C(=O)O)c12 | 694% (active)
CC(=O)c1cc(CN2CCC(n3nccc3NC(=O)c3ccccc3Cl)CC2)cs1 | 13.8%
CO/N=C(/CS(=O)(=O)c1ccc(Br)cc1)c1ccc(OC)cc1 | -7.59%
O=C(CNC(c1ccccc1)c1ccccc1)Nc1ccc(F)cc1 | 14.1%
Cn1cncc1C#Cc1c(-c2ccsc2)sc2ccccc12 | 17.7%
O=c1[nH]n2c(=O)c3c([nH]c2c1N=Nc1ccccc1)CCC3 | -13.5%
O=c1ccn(Cc2ccccc2Cl)cc1 | 1.62%
Cc1ccc(NC(=O)N2CCC(O)(c3cccnc3)CC2)cc1 | 356% (active)
O=C(CSc1nnc(-c2ccccn2)n1-c1ccccc1)Nc1ccc2c(c1)OCO2 | 354% (active)
O=C(CNS(=O)(=O)c1ccc2c(c1)OCCCO2)N1CCN(c2ccc(F)cc2)CC1 | 10.2%
COc1ccc([N+](=O)[O-])cc1N(CC(=O)Nc1ccccc1C(=O)N1CCOCC1)S(C)(=O)=O | -10.4%
COC(=O)Cn1cc(/C=C/[N+](=O)[O-])c2ccccc21 | 5.69%
O=C(NCc1ccccc1Cl)c1ccc2c(=O)n(CC3CCCO3)c(=S)[nH]c2c1 (centres undefined) | -7.73%
CCCCN(C1CCS(=O)(=O)C1)S(=O)(=O)c1ccc(C(C)C)cc1 (centres undefined) | 1.38%
COc1ccccc1/C=C/C(=O)NC(=S)N1CCOCC1 | 413% (active)
O=C(CSCc1ccc(Cl)cc1)N1CCCCC1 | 1570% (active)
O=C(/C=C/c1ccco1)NC(=S)N1CCCCC1 | -4.55%
O=C(NC1CCCC1)C(c1ccc(N2CCOCC2)cc1)N(C(=O)c1ccco1)c1ccccc1F (centres undefined) | 95.4%
CC(C)CC(=O)Nc1nnc(S(=O)(=O)N(C)c2ccc(Cl)cc2)s1 | -15.6%
COc1ccc(-c2[nH]nc3c2C(c2ccncc2)C(C#N)=C(N)O3)cc1 (centres undefined) | 577% (active)
O=C(NCCc1ccc(Cl)cc1)C1CCCN1C(=O)NCc1ccccc1 (centres undefined) | -4.04%
Cc1ccc(CC2CC(=O)N(c3ccc4c(c3)OCCO4)C2=O)cc1 (centres undefined) | 1800% (active)
COc1ccc(NC(=O)c2cc3nc(-c4ccccc4)cc(C)n3n2)cc1OC | 50%
O=C(Cc1ccccc1Cl)N1CCOCC1 | 9.61%

SMILES | growth rescue
CC1Cc2ccccc2N1C(=O)CSc1nnc(-c2ccc(S(=O)(=O)N3CCCC3)cc2)n1C (centres undefined) | -12%
CC1CC(C)CN(C(=O)CCNC(=O)Cn2cnc3ccccc3c2=O)C1 (centres undefined) | 0.101%
O=C1CCC(=O)N1CCOP1(=O)COc2ccccc2OC1 | 402% (active)
O=C(COc1ccc2c3c(c(=O)oc2c1)CCCC3)NCC(O)c1ccccc1 (centres undefined) | 1.8%
O=C(CN1CCCC1)N1CCN(c2ccccc2)CC1 | 0.51%
CN(CCO)c1ccc(/C=N/Nc2nncc3ccccc23)cc1 | 20.6%
COc1cc(OC)cc(C(=O)NCC(=O)OCC(=O)NC(C)CCc2ccccc2)c1 (centres undefined) | -11.2%
Cc1nn(Cc2ccc(F)cc2)c(C)c1NC(=O)c1noc2c1CCc1ccccc1-2 | -2.02%
COc1cc(C2C(C#N)=C(N)Oc3n[nH]c(-c4ccccn4)c32)cc(OC)c1OC (centres undefined) | -11.1%
Cc1cccn2c(=O)c3cc(C(=O)NCC4CCCO4)c(=N)n(Cc4ccc(F)cc4)c3nc12 (centres undefined) | -5.43%
CCOc1ncccc1C(=O)Nc1ccc2c(c1)OCCO2 | 6.77%
Oc1c(Cl)cc(Cl)c(Cl)c1Cc1c(O)c(Cl)cc(Cl)c1Cl | 482% (active) and 481% (active)
CC1CN(C(=S)Nc2ccc(S(N)(=O)=O)cc2)CC(C)O1 (centres undefined) | -5.04%
CNC(=O)/C(C#N)=C/c1c(F)cccc1Cl | -36.4%
COc1c(C)cc(C(=O)C2CCCN(S(=O)(=O)c3c(C)noc3C)C2)cc1C (centres undefined) | -5.92%
O=C(COc1cccc2c1CCNC2=O)NC1CCCCC1 | -3.62%
CCCN=C1NC(=O)C(CC(=O)NCCc2ccc(OC)c(OC)c2)S1 (centres undefined) | 536% (active)
N#CC(C#N)=CN=c1ccn(Cc2ccc(Cl)cc2Cl)cc1 | 813% (active)
Cc1ccc(N(C(=O)c2ccc(CN3CCOCC3)o2)C(C(=O)NCCC(C)C)c2cccs2)c(C)c1 (centres undefined) | -1.16%
CNC(=O)c1cccc2nc3ccccc3nc12 | 16%
CN(C)CCCN(Cc1cc2cc3c(cc2[nH]c1=O)OCCO3)C(=O)NC1CCCCC1 | 4.3%
CC(C)CCNc1nc(N2CCCC2)c2c(c1C#N)CCN(C)C2 | -30.6%

Source: PubChem BioAssay AID2716 (Broad Institute, 2010)
